# Source: PubChem BioAssay (NCATS)
# Several values for one entry are separate records, joined by “and”; a condition that tells them apart may be missing. Identical values can stand only once. Results filed as inconclusive are left out. The list shows a part of the results. Activity calls are given as the source filed them. Unless noted, calls come from the whole dose curve; as a rule, active = well fitted curve in the direction sought with a large enough effect; inconclusive = small, poorly fitted or top-dose-only effect, or another doubt; inactive = no such curve, though single readings can be large; an effect the other way counts as inactive or inconclusive.
# Key:
# [1] = qHTS Assay for Lipid Storage Modulators (AID 1519; calls by dose curve); conditions: Drosophila S3 cells, BODIPY lipid droplet/cell ratio, laser cytometry, cells loaded with oleic acid
# Procedure, shortened: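 Cells seeded at 5,000 per well were treated with compounds over a concentration series and loaded with oleic acid (400 uM, as added). Lipid droplet fluorescence (488 nm excitation, 500-530 nm channel) was read by laser-scanning cytometry and normalized to 20 uM Triacsin C.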
# [2] = biological target: alpha-glucosidase (Oryza sativa, rice) (UniProt Q653V4); test: Counterscreen for Glucocerebrosidase Inhibitors: qHTS Assay for Rice alpha-Glucosidase at pH 5.0 (AID 997); conditions: rice alpha-glucosidase enzyme activity; series mostly up to 76.9 µM;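 note: 0% = full activity with enzyme and -100% = basal without enzyme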
# Procedure, shortened: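 Rice alpha-glucosidase (4 nM final) with 400 uM 4-methylumbelliferyl-alpha-D-glucopyranoside in citrate buffer pH 5.0, 20 min at room temperature, stopped at pH 10; fluorescence 365/440 nm, compounds 0.7 nM–77 uM, AC50 from Hill fits.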
# [3] = Validation of Assay for Modulators of Lamin A Splicing (AID 1459; active = well fitted curve in the direction sought with a large enough effect in the signal ratio; the % refers to the signal ratio;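 note: cells exposed to compound for two days before reading; 0% is about no effect; ratio rise marks activators and ratio drop marks inhibitors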); conditions: Lamin A splicing dual RFP/GFP fluorescence reporter; series mostly up to 9.22 µM
# Procedure, shortened: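 Dual-reporter HeLa S3 line (lamin A-EGFP minigene, DsRed2) treated with compounds 48 hrs, 0.5% DMSO final. Endpoint: EGFP/DsRed2 total intensity ratio from laser-scanning microplate cytometry.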
# [4] = biological target: DNA repair nuclease/redox regulator APEX1 (Homo sapiens) (UniProt P27695); test: qHTS Validation Assay for Inhibitors of the Human Apurinic/apyrimidinic Endonuclease 1 (APE1) (AID 1705;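 note: TAMRA fluorescence gain over two minutes as APE1 cuts a quenched THF abasic duplex; % is set by controls: 0 for no effect and ±100 for the full control effect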); conditions: purified APE1 endonuclease activity, fluorescence, titration; series mostly up to 57.1 µM
# Procedure, shortened: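 Substrate: 50 nM final fluorophore/quencher THF-abasic duplex. Enzyme preincubated with compounds 15 min, RT. Progress derived from fluorescence difference, third minus first kinetic read.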
# [5] = Counterscreen for APE1 Inhibitors: Fluorescent Dye Displacement Validation Assay (AID 1707); conditions: fluorescent dye displacement from DNA; series mostly up to 57.1 µM;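 note: plate controls were ThO with dsDNA and no compound for no effect and ThO without dsDNA for full effect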
# Procedure, shortened: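 Thiazole Orange (250 nM) bound to 50 nM TAMRA-labelled dsDNA with tetrahydrofuran abasic site; displacement by DNA-binding compounds lowers fluorescence. Buffer 50 mM Tris-HCl pH 7.5, 50 mM NaCl, 2 mM MgCl2, 0.01% Tween-20; endpoint read at 480/540 nm.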
# [6] = biological target: Endonuclease 4 (Escherichia coli (strain K12)) (UniProt P0A6C1); test: Counterscreen for APE1 Inhibitors: qHTS Validation Assay for Inhibitors of Endonuclease IV (AID 1708); note: % is set by controls: 0 for no effect and ±100 for the full control effect; conditions: E. coli endonuclease IV, DNA cleavage fluorescence; series mostly up to 57.1 µM
# Procedure, shortened: (§1)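 Enzymatic AP-site incision assay using a double-stranded THF substrate labelled with TAMRA and BHQ-2; released fluorescence signals activity. Enzyme 2 nM, substrate 50 nM, 15 min compound preincubation.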
# [7] = qHTS for differential inhibitors of proliferation of Plasmodium falciparum line 3D7 (AID 1876); note: potency is the fitted concentration of half-maximal effect; conditions: P. falciparum 3D7 proliferation inhibition
# [8] = qHTS for differential inhibitors of proliferation of Plasmodium falciparum line Dd2 (AID 1882); conditions: series mostly up to 28.7 µM;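 note: compound exposure of 72 h on infected erythrocytes; plate controls were DMSO vehicle for no effect and 0.29 µM artemisinin for full effect; nearly all actives have a fitted effect of over 65% in size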
# Procedure, shortened: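 SYBR Green I DNA fluorescence read-out, ex 485/em 535 nm. Signals were normalized to 0.29 uM artemisinin and DMSO wells, then corrected using vehicle-only plates flanking each stack. Parasite growth ran 72 h in erythrocytes before lysis.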
# [9] = qHTS for differential inhibitors of proliferation of Plasmodium falciparum line W2 (AID 1883); conditions: Plasmodium falciparum W2 proliferation inhibition;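 note: potency is the fitted concentration of half-maximal effect; parasites grown with compound for 72 h before lysis and staining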
# [10] = biological target: Ferritin light chain (Equus caballus) (UniProt P02791); test: qHTS Validation Assay for Identification of Novel General Anesthetics (AID 2323); conditions: horse apoferritin, anesthetic-site fluorescent probe displacement; series mostly up to 76.9 µM; note: % is set by controls: 0 for no effect and ±100 for the full control effect
# Procedure, shortened: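 Normalized fluorescence response, scaled between free 1-AMA and 1-AMA/apoferritin complex, fitted to a four-parameter Hill equation for concentration-effect values. Binding mix: 10 uM horse-spleen apoferritin, 50% saturated 1-AMA in PBS; read 380/535 nm after 10 min.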
# [11] = biological target: ATP-dependent DNA helicase Q1 (Homo sapiens) (UniProt P46063); test: qHTS Validation Assay for Inhibitors of RecQ-Like Dna Helicase 1 (RECQ1) (AID 2353); conditions: recombinant RECQ1 helicase DNA unwinding assay; series mostly up to 25.6 µM;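 note: plate controls were DMSO vehicle for no effect and enzyme-free control for full effect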
# Procedure, shortened: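 50 nM RECQ1T1 preincubated 15 min with compound in Tris pH 8.0 buffer with MgCl2, DTT, Tween-20 and 2.5 ug/ml poly(dI-dC); started with 200 nM TAMRA/BHQ-2 forked duplex and 2 mM ATP. Unwinding read as fluorescence (525/598 nm), two reads 2 h apart.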
# [12] = biological target: RecQ-like DNA helicase BLM (Homo sapiens) (UniProt P54132); test: qHTS Validation Assay for Inhibitors of Bloom's syndrome helicase (BLM) (AID 2364); conditions: BLM helicase DNA unwinding, fluorescence, in vitro; series mostly up to 57.1 µM;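 note: plate controls were DMSO vehicle for no effect and enzyme-free control for full effect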
# Procedure, shortened: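 Forked 20-bp duplex substrate (200 nM, TAMRA/BHQ-2) plus 2 mM ATP added after 15 min compound preincubation with 50 nM enzyme, pH 8.0, poly(dI-dC) 2.5 ug/ml. Strand separation followed by fluorescence (525/598 nm) over 2 h, normalized to enzyme-free and DMSO controls.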
# [13] = biological target: Endonuclease 4 (Escherichia coli (strain K12)) (UniProt P0A6C1); test: Counterscreen for APE1 Inhibitors: qHTS Assay for Inhibitors of Endonuclease IV (AID 2565);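 note: plate controls were uninhibited enzyme wells for no effect and no enzyme buffer wells for full effect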; conditions: E. coli Endo IV, fluorogenic AP-site DNA cleavage; series mostly up to 57.1 µM
# Procedure, shortened: as §1
# [14] = biological target: DNA repair nuclease/redox regulator APEX1 (Homo sapiens) (UniProt P27695); test: Confirmation qHTS Assay for Inhibitors of the Human Apurinic/apyrimidinic Endonuclease 1 (APE1) (AID 2572); conditions: purified APE1, fluorogenic abasic-site DNA cleavage; note: potency is the fitted concentration of half-maximal effect; nearly all actives have a fitted effect of over 30% in size
# Procedure, shortened: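 15 min RT compound–APE1 preincubation → add 50 nM final THF-abasic TAMRA/BHQ-2 dsDNA → immediate kinetic read, 3 × 60 s, Ex 525/Em 598 → Δ fluorescence (read 3 − read 1).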
# [15] = biological target: DNA repair nuclease/redox regulator APEX1 (Homo sapiens) (UniProt P27695); test: qHTS FP-Based Assay for Inhibitors of the Human Apurinic/apyrimidinic Endonuclease 1 (APE1) (AID 2573); conditions: APE1 binding to TAMRA-labelled double-stranded DNA, fluorescence polarization displacement; series mostly up to 57.1 µM; note: % is set by controls: 0 for no effect and ±100 for the full control effect
# Description: The apurinic/apyrimidinic endonuclease APE1 is the primary mammalian enzyme responsible for the removal of abasic (or AP) sites in DNA and functions centrally in the base excision DNA repair (BER) pathway. […] Thus, targeting APE1 could improve the efficacy of current treatment paradigms by promoting selective sensitization or protection of diseased and normal cells, respectively.
# In order to gain insight into the mode of action of confirmed APE1 inhibitors, we implemented a miniaturized fluorescence polarization assay designed to report on compounds which competitively displace ds-DNA substrate. The fluorescence polarization assay has been implemented in 384- and 1536-well format for binding of TAMRA-labeled double-stranded DNA probe not containing a quencher. The binding of protein to DNA is inhibited by ATA, a general inhibitor of APE1 activity.
# See also related primary fluorogenic assay (AID 2517). […]
# Three uL of enzyme were dispensed to 1536-well Greiner black solid bottom plates. […] The plates were immediately transferred into ViewLux High-throughput CCD imager (Perkin-Elmer) in order to measure the reaction progress in kinetic mode (three reads every 60 seconds) using 525 nm excitation and 598 nm emission fluorescence protocol. The fluorescence intensity difference between the third and the first time points was used to compute reaction progress.
# [16] = Cell Viability - LYMP1-002 - Assay at 40 hr (AID 994); conditions: LYMP1-002 lymphoblastoid cell viability; series mostly up to 92.2 µM; note: nearly all actives have a fitted effect of over 60% in size; note: potency is the fitted concentration of half-maximal effect
# Procedure, shortened: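 Viability in the human lymphoblastoid line was measured as intracellular ATP via CellTiter-Glo after 40 hr compound exposure. Tetraoctylammonium bromide served as positive control.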
# [17] = qHTS Assay for Identification of Small Molecule Inducers of Hypoxia Response (AID 2120; active = well fitted curve in the direction sought with a large enough effect in the signal ratio, with a control signal flat, not every such curve was filed as active; the % refers to the signal ratio; note: 0% is about no effect); conditions: hypoxia response reporter cells, beta-lactamase ratio readout; series mostly up to 104 µM
# Procedure, shortened: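 Induction of beta-lactamase reporter activity was measured in CellSensor HRE-bla ME-180 cells after 17 h compound treatment at 37 degrees C, using CCF4 substrate and the 460nm/530nm emission ratio to derive AC50 values.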
# [18] = measured here: cell count channel max response
# [19] = measured here: lipid channel max response
# DNA repair nuclease/redox regulator APEX1 (Homo sapiens), sequence (P27695 whole entry, looked up): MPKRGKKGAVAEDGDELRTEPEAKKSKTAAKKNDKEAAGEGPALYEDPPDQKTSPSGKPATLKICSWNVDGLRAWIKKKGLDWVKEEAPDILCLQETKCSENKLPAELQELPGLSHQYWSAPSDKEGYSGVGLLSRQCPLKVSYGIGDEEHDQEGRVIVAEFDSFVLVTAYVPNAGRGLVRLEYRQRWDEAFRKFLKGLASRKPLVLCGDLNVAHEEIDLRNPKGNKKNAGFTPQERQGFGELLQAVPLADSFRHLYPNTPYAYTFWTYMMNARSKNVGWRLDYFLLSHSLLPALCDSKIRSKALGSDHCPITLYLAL
# ATP-dependent DNA helicase Q1 (Homo sapiens), sequence (P46063 whole entry, looked up): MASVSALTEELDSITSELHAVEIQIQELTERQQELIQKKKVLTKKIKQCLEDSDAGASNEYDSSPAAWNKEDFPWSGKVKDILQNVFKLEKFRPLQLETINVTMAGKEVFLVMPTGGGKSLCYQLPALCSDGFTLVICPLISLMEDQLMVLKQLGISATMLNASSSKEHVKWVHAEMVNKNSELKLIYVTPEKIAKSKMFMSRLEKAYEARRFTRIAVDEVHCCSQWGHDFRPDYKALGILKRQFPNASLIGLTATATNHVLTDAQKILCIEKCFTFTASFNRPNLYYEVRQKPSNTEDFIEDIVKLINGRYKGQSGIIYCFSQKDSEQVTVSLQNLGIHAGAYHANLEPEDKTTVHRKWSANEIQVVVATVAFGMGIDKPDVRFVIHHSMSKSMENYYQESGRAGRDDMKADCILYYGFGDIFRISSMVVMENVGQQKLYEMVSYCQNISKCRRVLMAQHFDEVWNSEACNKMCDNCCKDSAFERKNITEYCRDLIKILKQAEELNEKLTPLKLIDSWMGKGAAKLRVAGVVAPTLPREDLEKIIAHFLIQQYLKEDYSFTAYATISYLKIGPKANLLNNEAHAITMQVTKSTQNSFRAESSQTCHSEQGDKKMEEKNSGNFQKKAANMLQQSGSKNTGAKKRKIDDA
# RecQ-like DNA helicase BLM (Homo sapiens), sequence (P54132 whole entry, looked up): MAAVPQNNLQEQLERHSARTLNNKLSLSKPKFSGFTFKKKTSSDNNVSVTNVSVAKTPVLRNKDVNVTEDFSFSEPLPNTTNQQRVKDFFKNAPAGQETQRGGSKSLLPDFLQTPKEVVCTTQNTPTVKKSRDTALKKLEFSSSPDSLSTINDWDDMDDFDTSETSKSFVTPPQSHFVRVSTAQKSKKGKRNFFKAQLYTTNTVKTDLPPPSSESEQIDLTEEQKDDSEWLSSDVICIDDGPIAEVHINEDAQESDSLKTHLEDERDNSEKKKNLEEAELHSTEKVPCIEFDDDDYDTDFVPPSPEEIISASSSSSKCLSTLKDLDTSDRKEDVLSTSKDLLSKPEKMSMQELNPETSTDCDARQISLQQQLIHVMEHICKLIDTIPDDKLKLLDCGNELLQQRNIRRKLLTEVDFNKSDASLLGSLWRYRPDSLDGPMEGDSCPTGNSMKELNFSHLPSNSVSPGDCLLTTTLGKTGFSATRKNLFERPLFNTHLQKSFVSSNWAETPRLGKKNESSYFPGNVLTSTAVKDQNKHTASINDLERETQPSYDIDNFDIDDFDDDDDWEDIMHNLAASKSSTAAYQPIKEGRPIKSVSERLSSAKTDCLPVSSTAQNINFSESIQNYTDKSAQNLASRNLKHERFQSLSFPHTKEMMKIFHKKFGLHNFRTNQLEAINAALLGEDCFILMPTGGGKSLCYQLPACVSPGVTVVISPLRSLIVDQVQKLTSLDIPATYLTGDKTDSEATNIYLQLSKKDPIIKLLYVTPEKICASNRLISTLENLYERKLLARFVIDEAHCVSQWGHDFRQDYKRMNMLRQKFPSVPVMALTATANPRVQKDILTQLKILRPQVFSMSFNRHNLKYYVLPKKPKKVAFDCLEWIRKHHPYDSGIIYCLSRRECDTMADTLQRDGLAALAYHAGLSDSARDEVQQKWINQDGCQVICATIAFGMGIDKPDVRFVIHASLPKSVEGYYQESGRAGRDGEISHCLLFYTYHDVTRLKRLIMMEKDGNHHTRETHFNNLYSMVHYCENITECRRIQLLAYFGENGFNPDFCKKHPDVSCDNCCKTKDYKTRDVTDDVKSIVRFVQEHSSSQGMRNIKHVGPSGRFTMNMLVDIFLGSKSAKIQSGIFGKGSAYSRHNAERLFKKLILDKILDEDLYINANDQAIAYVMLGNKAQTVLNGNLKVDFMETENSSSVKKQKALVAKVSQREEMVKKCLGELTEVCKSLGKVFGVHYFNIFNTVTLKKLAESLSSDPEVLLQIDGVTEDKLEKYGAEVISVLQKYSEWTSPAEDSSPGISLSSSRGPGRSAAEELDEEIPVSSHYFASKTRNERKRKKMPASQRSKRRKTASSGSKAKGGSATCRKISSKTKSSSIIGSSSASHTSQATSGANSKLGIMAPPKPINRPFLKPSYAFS
# Ferritin light chain (Equus caballus), sequence (P02791 2-175 limits assumed): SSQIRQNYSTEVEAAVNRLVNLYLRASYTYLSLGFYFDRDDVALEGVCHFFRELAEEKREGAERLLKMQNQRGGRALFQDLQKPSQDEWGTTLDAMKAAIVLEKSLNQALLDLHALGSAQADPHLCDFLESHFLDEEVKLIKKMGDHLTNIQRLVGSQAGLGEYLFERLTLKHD
compound,measurement,setting,value
CCC(=O)NCCC1CCc2ccc3c(c21)CCO3 (centres undefined),"activity change, negative = inhibition",[1]; at 57.5 µM (top of the series),11.3% (inactive)
same,max response,[1]; [18],9.34%
same,max response,[1]; [19],23.8%
CC(C)(C)C(=O)OCOC(=O)[C@@H]1N2C(=O)[C@@H](N=CN3CCCCCC3)[C@H]2SC1(C)C,"activity change, negative = inhibition",[1]; at 25.7 µM (top of the series),-0.208% (inactive)
same,max response,[1]; [18],-9.59%
same,max response,[1]; [19],-6.96%
CC1=C(/C=C/C(C)=C/C=C/C(C)=C/C=C/C=C(C)/C=C/C=C(C)/C=C/C2=C(C)CCCC2(C)C)C(C)(C)CCC1,"activity change, negative = inhibition",[1]; at 57.5 µM (top of the series),1.45% (inactive)
same,max response,[1]; [18],15.1%
same,max response,[1]; [19],17%
NC(=O)c1ncn(C2OC(CO)C(O)C2O)n1 (centres undefined),"activity change, negative = inhibition",[1]; at 57.5 µM (top of the series),2.97% (inactive)
same,max response,[1]; [18],6.51%
same,max response,[1]; [19],12.6%
CC[N+](C)(C)Cc1ccccc1Br,outcome,[2],inactive
same,outcome,[3],inactive
same,"activity change, negative = inhibition",[1]; at 25.7 µM (top of the series),-0.125% (inactive)
same,"activity change, negative = inhibition",[1]; at 57.5 µM (top of the series),0.506% (inactive)
same,max response,[1]; [18],1.39% and 57.6%
same,max response,[1]; [19],2.06% and 57.4%
same,outcome,[4],inactive
same,outcome,[5],inactive
same,outcome,[6],inactive
same,Potency,[7],14.1 µM (active)
same,outcome,[8],inactive
same,Potency,[9],11.2 µM (active)
same,outcome,[10],inactive
same,outcome,[11],inactive
same,outcome,[12],inactive
CC1(C)S[C@@H]2[C@H](NC(=O)Cc3ccccc3)C(=O)N2[C@H]1C(=O)O,"activity change, negative = inhibition",[1]; at 25.7 µM (top of the series),-1.47% (inactive)
same,max response,[1]; [18],2.65%
same,max response,[1]; [19],2.53%
Oc1cc(O)c2c(c1)OC(c1ccc(O)c(O)c1)C(O)C2 (centres undefined),"activity change, negative = inhibition",[1]; at 57.5 µM (top of the series),7.06% (inactive)
same,max response,[1]; [18],2.83%
same,max response,[1]; [19],12.7%
same,outcome,[13],inactive
same,Potency,[14],2.51 µM (active)
same,outcome,[15],inactive
IC(I)I,Potency,[16],inactive
same,outcome,[17],inactive
CC1=C2[C@@H]([C@H](C)CC[C@H]2/C=C(\C)C(=O)O)[C@H](O)C1,Potency,[16],inactive
same,outcome,[17],inactive
CCCCCCCC/C=C\CCCCCCCC(=O)O,Potency,[16],inactive
same,outcome,[17],inactive
CC(C)(C)NC(=O)[C@@H]1C[C@@H]2CCCC[C@@H]2CN1C[C@@H](O)[C@H](Cc1ccccc1)NC(=O)[C@H](CC(N)=O)NC(=O)c1ccc2ccccc2n1,Potency,[16],50.1 µM (active)
CC(C)=O,Potency,[16],inactive
same,outcome,[17],inactive
Cc1cc(C(=O)NNCc2ccccc2)no1,"activity change, negative = inhibition",[1]; at 25.7 µM (top of the series),-1.95% (inactive)
same,max response,[1]; [18],-16.5%
same,max response,[1]; [19],-16.7%
CCCCC/C=C\C/C=C\CCCCCCCC(=O)O,Potency,[16],inactive
same,outcome,[17],inactive
CC1=C(/C=C/C(C)=C/C=C/C(C)=C/CO)C(C)(C)CCC1,outcome,[17],inactive
Cc1ccccc1,Potency,[16],inactive
same,outcome,[17],inactive
O=C(O)CCC(=O)C(=O)O,Potency,[16],inactive
